From PubChem BioAssay

Assay: yeast growth modulation, basal conditions, primary screen, YJM789 clinical isolate, OD600, 24 h (AID 1089);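 further: growth of clinical yeast isolate S. cerevisiae YJM 789 seeded 1000 cells per well; test concentration not given here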
Details: S. cerevisiae YJM789 growth, higher = more signal, called active from +8 up or from −8 down

z-score, inactive:
O=C1C[C@@](C(=O)O)(c2ccc([N+](=O)[O-])cc2)[C@@H](c2ccc(CO)cc2)N1CC12CC3CC(CC(C3)C1)C2 0.629
Cc1ccc(S[C@]2(C(=O)O)CC(=O)N(Cc3ccccc3C(F)(F)F)[C@@H]2c2ccc(CO)cc2)cc1 0.517
COC(=O)c1ccc(OC)c(/C=C\CC(CCc2ccccc2)OC(C)=O)c1 (stereo unspecified) -0.714
C#CCNS(=O)(=O)N(C)C 1.24
O=C1CSC(c2cccc([N+](=O)[O-])c2)N1c1ccccc1 (stereo unspecified) -0.0876
CCN(CC)c1ccc(N2CC=CC34O[C@@H]5/C=C\CCCOC(=O)C5[C@H]3C(=O)N(CCCCCO)[C@@H]4C2=O)cc1 (stereo partly specified) -0.177
OCc1ccc(-c2cc[n+](Cc3cccc(OC(F)(F)F)c3)cc2)cc1 -1.54
COCC1=C([C@H](O)CCc2ccccc2)[C@H](CO)[C@@H]2C(=O)N(C)C(=O)[C@@H]2C1 0.119
COC(=O)[C@@]1(Cc2ccc(F)cc2)[C@H]2c3cc(C(=O)N(C)C)n(Cc4ccc(C)c(F)c4F)c3C[C@H]2CN1C(=O)c1ccccc1 0.28
CCOC(=O)C[C@H]1[C@H](OC(=O)c2ccc(C(=O)c3ccccc3)cc2)[C@@H](NC(=O)C2CCCCC2)c2cc(OCCCO)ccc2N1C(=O)Cc1ccc(OC)cc1 -0.989
CCCN1C(=O)[C@@]2(Cc3ccccc3)N=C(c3ccc(OCCCO)cc3)O[C@H]2c2ccccc21 -1.46
O=C1C2C=CC(C(O)c3ccccn3)N(Nc3ccccc3)C2C(=O)N1c1ccccc1 (stereo unspecified) 0.756
COc1cc(C(O)C2C=CC3C(=O)N(C)C(=O)C3N2NC(=O)OC(C)(C)C)cc(OC)c1OC (stereo unspecified) 0.61
COCC(=C=CC[C@@H](O)c1ccccc1OCCO)C[C@@H](O)c1ccccn1 -0.108
C[N+](C)(C)CCCC[C@@H]1NC(=O)[C@@H]2C[C@H](C(=O)O)[C@H](c3cccc(OCCO)c3)N2C1=O 0.852
C=CCC(OC(C)=O)[C@@H]1[C@@H](N(Cc2ccc(-c3cccc(C(F)(F)F)c3)o2)C(=O)c2cccc3ccccc23)c2cc(OCCCO)ccc2N1C(=O)c1ccc(-c2ccccc2)cc1 (stereo partly specified) 0.0476
COCCCNC(=O)[C@@]1(C)c2ccccc2C(=O)N(c2ccc(C)cn2)[C@H]1c1ccc(CO)cc1 -0.435
COCCCNC(=O)[C@@]1(Cc2ccccc2CN=[N+]=[N-])N=C(c2ccc(OCCCO)cc2)O[C@H]1c1ccccc1N=[N+]=[N-] -0.299
CC1(C)[C@@H]2CC(C(O)C3C=CC4C(=O)N(c5ccccc5)C(=O)C4N3Nc3ccccc3F)=C[C@@H]1C2 (stereo partly specified) -0.601
CCOC(=O)C[C@H]1[C@H](OC(=O)Cc2ccc3c(c2)OCO3)[C@@H](NC(=O)c2ccccc2)c2cc(OCCCO)ccc2N1C(=O)c1ccc2ccccc2n1 -2.25
C=CC[C@]1(C(=O)NCC(O)CO)N=C(c2ccc(OCCCO)cc2)O[C@H]1c1ccccc1N=[N+]=[N-] (stereo partly specified) -0.285
C=C(COC)C(=O)CC[C@H](OC(=O)c1ccccc1-c1ccccc1C(=O)O)c1ccc(OCCO)cc1 -1.73
COC(=O)[C@@]1(Cc2ccc(OC)cc2)[C@H]2c3cc(C(=O)N(C)C)n(Cc4cc(F)c(F)c(F)c4)c3C[C@H]2CN1C(=O)c1ccccc1 0.725
C=CCC(OC(C)=O)[C@@H]1[C@@H](N(Cc2ccc(-c3ccccc3)cc2)C(=O)Cc2ccc(OC)cc2)c2cc(OCCCO)ccc2N1C(=O)c1ccc(-c2ccccc2)cc1 (stereo partly specified) -0.445
COc1ccc(CCNC(=O)[C@@H]2c3ccccc3C(=O)N(Cc3ccccc3)[C@H]2c2ccc(CO)cc2)cc1 -1.34
COC(=O)C(CC#Cc1ccc2c(c1)[C@]1(C(=O)N2)[C@H](c2ccccc2OCCO)N2[C@H](c3ccccc3)[C@H](c3ccccc3)OC(=O)[C@H]2[C@@H]1C(=O)Nc1nc2ccccc2s1)C(=O)OC 2.11
COc1cc2c(cc1OC)CN(C(=O)[C@@H]1[C@H]3C(=O)O[C@H](c4ccccc4)[C@H](c4ccccc4)N3[C@H](c3ccc(OCCO)cc3)[C@@]13C(=O)Nc1ccc(C#CCCO)cc13)CC2 1.68
C[N+](C)(C)CCCCCCNC(=O)[C@H]1C[C@H]2C(=O)N3CCC[C@H]3C(=O)N2[C@H]1c1cccc(OCCO)c1 -0.811
C=C(C(=O)CC[C@H](OC(=O)c1cccnc1)c1ccc(OCCO)cc1)C(C)C 0.366
C=C(COC)C(=O)CC[C@H](OC(=O)c1ccccc1-c1ccccc1C(=O)O)c1ccc(CO)o1 -1.91
COC(=O)[C@@]1(Cc2ccccc2)[C@H]2c3cc(C(=O)N4CCCC4)n(Cc4ccc(OC(F)(F)F)cc4)c3C[C@H]2CN1C(=O)c1ccccc1 1.54
CO[C@H]1O[C@H](CO)[C@@H](OC(=O)c2ccc(Br)cc2)[C@@H]2OC(=O)[C@H](Cc3cccc(Br)c3)C/C=C/C[C@@H](Cc3cccc(Br)c3)C(=O)O[C@@H]12 -0.73
Cc1ccc(N2C(=O)c3ccccc3[C@](C)(C(=O)NC(C)C)[C@@H]2c2ccc(CO)cc2)nc1 -0.273
NC(=O)[C@@H]1[C@H]2C(=O)O[C@H](c3ccccc3)[C@H](c3ccccc3)N2[C@H](c2ccccc2OCCO)[C@@]12C(=O)Nc1ccc(C#CCCO)cc12 0.566
O=C1O[C@H](c2ccccc2)[C@H](c2ccccc2)N2[C@H]1[C@@H](C(=O)N1CCN(c3ncccn3)CC1)[C@]1(C(=O)Nc3ccc(C#CCCO)cc31)[C@H]2c1ccc(OCCO)cc1 0.987
CCCC=C(CCC)[C@@H](NS(=O)(=O)c1cccc2cccnc12)c1ccc(C(=O)OC)cc1 0.797
